Target: CTNNBL1
Assay: pooled miR-30 sensor sort-seq; sequence = guide strand
Conditions: shRNA
Also: reference of the scale not given here.

Row | Sequence | sensor-assay potency score (higher = more potent)
1 | TACTCCTTGATGATATGCCTGA | -0.148
2 | TGAACTTCTCTGGATTGTCTGG | -0.725
3 | TACAGCATTCAGCTCCACCAGA | -0.685
4 | TTTTTTTGTCATCATCCGCTTC | -0.298
5 | TTAAACACGGATAACTGCTGAA | -0.397
6 | ATCTCTGTCAATAATCTGCAGC | -0.982

Target: CTSB
Assay: as above
Conditions: shRNA

Row | Sequence | sensor-assay potency score (higher = more potent)
7 | TCACAGATCTTGCTACACTTGG | -0.121
8 | TCTCTGATCTCTTTGATGGTGG | -0.142
9 | TTTGTTGACATAGTTGACCAGC | -0.0911
10 | TTGTCCTGTTTGTAGGTCGGGC | -0.855
11 | TTCTGATTCGATTCCACAGTGA | -0.73
12 | TTTTCTTGTCCAGAAGTTCCAA | -0.152
13 | TGTTGGTACACTCCTGACTTGT | -1.2
14 | ATAGTTGACCAGCTCATCCGAC | -0.423
15 | TTTCTTGTCCAGAAGTTCCAAG | -1.12
16 | TTCCACAGTGATCCTGTCCTCT | -0.145
17 | TAGTTGACCAGCTCATCCGACA | -0.966
18 | TTGTAGGTCGGGCTGTAGCCAG | -1.22
19 | TTGGTGTGGATGCAGATCCGGT | -1.05
20 | TATCCGTAGTGCTTGTCCTGTT | -0.438
21 | TTGGCAACCAGCCAGTAGGGTG | -1.27
22 | TTTTTGTAGATCTCGGCCATGA | -0.154
23 | TTCTATTAAAGAATCATGCTGA | 0.656
24 | TTGTCCAGAAGTTCCAAGCTTC | -0.113
25 | TTCTCGCTATTGGAGACGCTGT | -1.66
26 | TAACTTGACAGGGTGAAGCTGT | -0.16
27 | TTGTAGAGCAGGAAGTCCGAAT | -0.653
28 | TAAACATAACTCTCTGGGGTGG | -0.755
29 | TGACGTGTTGGTACACTCCTGA | 0.569
30 | TCGGTAAACATAACTCTCTGGG | -0.352

Target: CTSH
Assay: as above
Conditions: shRNA

Row | Sequence | sensor-assay potency score (higher = more potent)
31 | TTCTCCATACCCAACAGCCAGT | -1.28
32 | TACATCCTTGACAAAGCCGATG | -1.28
33 | TTTGGTGGCTGAGCAATTCTGA | -0.218
34 | TTAGACATCCATGACTTGAAGT | -0.899
35 | TATATGTGGAAAGTAGCCCTTC | 0.309
36 | TCTATACATCATGAAGTCCTGA | 0.44
37 | TTCCTCGTCATAGATTGTGATG | -1.43
38 | TTATCTTCCTCCAGTTGCTGGC | -0.0224
39 | TGCTTAGACATCCATGACTTGA | -1.27
40 | TACTGTAGGTCTTACGGTGCTT | -0.0767

Source: the OligoGym collection
